Results taken from PubChem BioAssay (Tox21).
Records with an inconclusive call do not appear. Activity calls are given as the source filed them. Unless noted, calls come from the whole dose curve.

Assays:
[1] = molecular target: KiSS-1 receptor (Homo sapiens) (UniProt Q969F8); test: Human kisspeptin (KISS1R) small molecule agonists, calcium flux assay in KISS1R-HEK293 cells (AID 1920064; active = well fitted activation curve with a large enough effect in the repeat runs)
Procedure, shortened: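 Agonist mode: intracellular calcium rise tracked at 1 s intervals over 3 min (480/540 nm) immediately after compound addition to dye-loaded KISS1R-HEK293 stable cells. Each compound tested at 15 concentrations in triplicate.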

[2] = p53 small molecule agonists, cell-based qHTS assay with human liver microsomes: qHTS cell viability counter screen (AID 1963579); note: nearly all actives have a fitted effect of over 45% in size
Procedure, shortened: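 Viability of p53RE-bla cells is measured as CellTiter-Glo luminescence following a 16 h, 37 C incubation with compound, liver microsomes from human donors and NADPH.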

[3] = p53 small molecule agonists, cell-based qHTS assay with rat liver microsomes: qHTS cell viability counter screen (AID 1963580); note: nearly all actives have a fitted effect of over 45% in size
Procedure, shortened: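 Cytotoxicity counter screen: intracellular ATP measured by CellTiter-Glo luminescence in the same wells as the beta-lactamase reporter read, on HCT-116 p53RE-bla cells exposed 16 h at 37 C to compounds with rat liver microsomes and NADPH, each 0.5 mg/mL final.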

[4] = p53 small molecule agonists, cell-based qHTS assay: qHTS cell viability counter screen (AID 1963581); note: nearly all actives have a fitted effect of over 45% in size
Procedure, shortened: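 Counter screen read by CellTiter-Glo luminescence (ATP content, 30 min at room temperature), run in the same wells as the beta-lactamase reporter read. HCT-116 p53RE-bla cells saw compounds for 16 h at 37 C.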

[5] = molecular target: 5-hydroxytryptamine receptor 2A (Homo sapiens) (UniProt P28223); test: 5-hydroxytryptamine receptor 2A (HTR2A) small molecule antagonists, cell-based qHTS assay (AID 1963586); note: nearly all actives have a fitted effect of over 45% in size; note: potency is the fitted concentration of half-maximal effect
Procedure, shortened: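 CHO cells stably expressing human HTR2A were plated for 18 h at 37 C, then loaded with calcium dye for 1 h. Compounds were preincubated 5 min at room temperature before DOI (4 nM solution) was added. Kinetic fluorescence was read for 3 min.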

[6] = molecular target: 5-hydroxytryptamine receptor 2A (Homo sapiens) (UniProt P28223); test: 5-hydroxytryptamine receptor 2A (HTR2A) small molecule agonists, cell-based qHTS assay (AID 1963587); note: nearly all actives have a fitted effect of over 30% in size
Procedure, shortened: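 CHO cells stably expressing human HTR2A, plated 18 h, loaded with calcium dye 1 h at 37 C. Agonist mode: compounds added and intracellular calcium fluorescence recorded kinetically for 2 min at 1 sec intervals.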

[7] = molecular target: Muscarinic acetylcholine receptor M1 (Homo sapiens) (UniProt P11229); test: Cholinergic receptor muscarinic 1 (CHRM1) small molecule antagonists, cell-based qHTS assay (AID 1963588); note: nearly all actives have a fitted effect of over 40% in size
Procedure, shortened: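 Compounds were tested at 15 concentrations in three independent runs. Dye-loaded CHRM1-CHO cells were exposed 5 min at room temperature before stimulation by acetylcholine added at 50nM. Intracellular calcium was read kinetically on FDSS for 3 min.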

[8] = molecular target: Muscarinic acetylcholine receptor M1 (Homo sapiens) (UniProt P11229); test: Cholinergic receptor muscarinic 1 (CHRM1) small molecule agonists, cell-based qHTS assay (AID 1963589); note: nearly all actives have a fitted effect of over 35% in size
Procedure, shortened: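 Agonist-mode calcium-flux screen: compounds at 15 concentrations, three independent runs, were pin-transferred onto dye-loaded human CHRM1-CHO cells. Fluorescence was then recorded kinetically every second over minutes.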

[9] = cAMP Responsive Elements (CRE) small molecule agonists, cell-based qHTS assay (AID 1963590)
Procedure, shortened: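 Agonist mode: compound added to CRE-bla HEK 293T cells (2,000/well, 18 h after plating) for 3 h at 37 C/5% CO2. Reporter activity detected via FRET beta-lactamase substrate, 2 h room-temperature loading.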

[10] = cAMP Responsive Elements (CRE) small molecule antagonists, cell-based qHTS assay (AID 1963591; active = well fitted inhibition curve with a large enough effect in the signal ratio in the repeat runs, not every such curve was filed as active; the % refers to the signal ratio; note: potency is the fitted concentration of half-maximal effect)
Procedure, shortened: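 Antagonist mode: compounds are added alongside the adenylyl cyclase activator NKH477 (0.25 uM final) to CRE-bla HEK293T cells for 3 h. LiveBLAzer FRET substrate, 2 h at room temperature, reports bla expression.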

[11] = molecular target: Beta-2 adrenergic receptor (Homo sapiens) (UniProt P07550); test: Adrenergic beta2 receptor (ADRB2) small molecule antagonists, cell-based qHTS assay (AID 1963592); note: series mostly up to about 92 µM; nearly all actives have a fitted effect of over 50% in size
Procedure, shortened: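 Assay format: CHO-ADRB2 cells, 18-20hr seeding at 37C/5% CO2, then compound plus 1nM isoproterenol agonist mix for 0.5hr RT. Homogeneous time-resolved fluorescence cAMP detection after 1hr, expressed as 665/615 nm ratio.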

[12] = molecular target: Beta-2 adrenergic receptor (Homo sapiens) (UniProt P07550); test: Adrenergic beta2 receptor (ADRB2) small molecule agonists, cell-based qHTS assay (AID 1963593);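 note: CHO cells stably overexpressing human ADRB2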
Procedure, shortened: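 CHO cells stably over-expressing ADRB2 were plated overnight at 37C, then dosed with compounds plus a stimulation mix containing 100uM IBMX and 25uM Ro-20-1724 for 0.5hr at room temperature. cAMP was measured by HTRF competition, 1hr.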

[13] = molecular target: D(2) dopamine receptor (Homo sapiens) (UniProt P14416); test: Dopamine D2 receptor (DRD2) small molecule agonists, cell-based qHTS assay (AID 1963594); note: nearly all actives have a fitted effect of over 35% in size
Procedure, shortened: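 HEK293 cells stably expressing human DRD2, pre-treated with PDE inhibitor Ro20-1724 (0.1 mM final) and compound 10 min at room temperature, then stimulated with NKH477 (200nM […]) for 30 min. cAMP read by HTRF (665/620 nm).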

[14] = molecular target: D(2) dopamine receptor (Homo sapiens) (UniProt P14416); test: Dopamine D2 receptor (DRD2) small molecule antagonists, cell-based qHTS assay (AID 1963595; active = well fitted inhibition curve with a large enough effect in the signal ratio in the repeat runs, with a control signal flat; the % refers to the signal ratio)
Procedure, shortened: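 Cells were plated and grown for 24 h at 37 °C. Ro20-1724 (0.1 mM final) went in first, then compound for 10 min. NKH477 (200 nM) with quinpirole (12 nM) followed for 30 min at RT, then HTRF detection reagents for 1 h.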

[15] = molecular target: Gonadotropin-releasing hormone receptor (Homo sapiens) (UniProt P30968); test: Human gonadotropin-releasing hormone receptor (GnRHR) small molecule agonists, calcium flux assay in GnRHR-HEK293 cells (AID 1920063); note: nearly all actives have a fitted effect of over 35% in size
Procedure, shortened: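 Agonist mode: compounds at 15 concentrations, in triplicate, went onto calcium dye-loaded GnRHR-HEK293 cells. Intracellular calcium was then followed as 480/540 nm fluorescence at 1 s intervals over 3 min.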

[16] = G protein-coupled receptor (GPCR) small molecule agonists, calcium flux assay: HEK293 wild type cell line counter screen (AID 1920065)
Procedure, shortened: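 Calcium flux counter screen: compound added in agonist mode at 15 concentrations in triplicate to dye-loaded parental HEK293 cells. Fluorescence (480/540) read kinetically for 3 min; ATP served as positive control.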

[17] = p53 small molecule agonists, cell-based qHTS assay with human liver microsomes (AID 1963577);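 note: p53 response element beta-lactamase reporter cells with liver microsomes plus NADPH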
Procedure, shortened: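 HLM-supplemented p53RE-bla reporter assay: 16 h compound exposure at 37 C, microsomes and NADPH each 0.5 mg/mL final, read by fluorescence intensity.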

[18] = p53 small molecule agonists, cell-based qHTS assay with rat liver microsomes (AID 1963578)
Procedure, shortened: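 Quantitative HTS of the Tox21 10K library: p53RE-bla cells, rat liver microsomes plus NADPH at 0.5 mg/mL final each, 16 h at 37 C, beta-lactamase fluorescence detection.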

[19] = p53 small molecule agonists, cell-based qHTS assay (AID 1963582; active = well fitted activation curve with a large enough effect in the signal ratio in the repeat runs, not every such curve was filed as active; the % refers to the signal ratio)
Procedure, shortened: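 Read-out is beta-lactamase FRET fluorescence after 2 h at room temperature with LiveBLAzer B/G substrate. p53 response element-bla cells were treated 16 h at 37 C with compounds in DMSO, added 5 h after seeding.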

Measured: Potency

Sequence of 5-hydroxytryptamine receptor 2A (Homo sapiens) (P28223 whole entry, looked up): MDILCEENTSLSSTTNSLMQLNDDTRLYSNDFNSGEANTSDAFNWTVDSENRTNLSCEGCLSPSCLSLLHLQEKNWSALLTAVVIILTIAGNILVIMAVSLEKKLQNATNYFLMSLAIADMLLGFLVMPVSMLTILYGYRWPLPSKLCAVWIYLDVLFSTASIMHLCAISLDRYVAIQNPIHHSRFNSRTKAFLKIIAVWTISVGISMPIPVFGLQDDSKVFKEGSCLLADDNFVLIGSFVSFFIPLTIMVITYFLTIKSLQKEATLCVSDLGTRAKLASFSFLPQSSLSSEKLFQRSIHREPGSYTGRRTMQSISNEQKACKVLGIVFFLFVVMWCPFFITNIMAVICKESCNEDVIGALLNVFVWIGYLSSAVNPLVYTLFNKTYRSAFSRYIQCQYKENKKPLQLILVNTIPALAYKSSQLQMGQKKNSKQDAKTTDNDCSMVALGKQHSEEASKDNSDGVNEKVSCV
Sequence of Beta-2 adrenergic receptor (Homo sapiens) (P07550 whole entry, looked up): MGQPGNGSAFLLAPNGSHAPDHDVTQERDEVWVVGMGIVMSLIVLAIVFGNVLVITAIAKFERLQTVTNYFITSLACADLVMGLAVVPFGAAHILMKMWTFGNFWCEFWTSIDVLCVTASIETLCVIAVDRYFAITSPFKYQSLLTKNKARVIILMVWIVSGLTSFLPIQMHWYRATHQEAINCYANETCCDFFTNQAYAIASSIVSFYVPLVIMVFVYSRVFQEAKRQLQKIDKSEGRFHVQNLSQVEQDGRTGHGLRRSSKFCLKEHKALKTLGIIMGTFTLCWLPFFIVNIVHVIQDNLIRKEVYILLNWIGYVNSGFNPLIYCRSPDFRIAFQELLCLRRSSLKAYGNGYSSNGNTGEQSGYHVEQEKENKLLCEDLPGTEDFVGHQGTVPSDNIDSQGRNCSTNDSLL
Sequence of D(2) dopamine receptor (Homo sapiens) (P14416 whole entry, looked up): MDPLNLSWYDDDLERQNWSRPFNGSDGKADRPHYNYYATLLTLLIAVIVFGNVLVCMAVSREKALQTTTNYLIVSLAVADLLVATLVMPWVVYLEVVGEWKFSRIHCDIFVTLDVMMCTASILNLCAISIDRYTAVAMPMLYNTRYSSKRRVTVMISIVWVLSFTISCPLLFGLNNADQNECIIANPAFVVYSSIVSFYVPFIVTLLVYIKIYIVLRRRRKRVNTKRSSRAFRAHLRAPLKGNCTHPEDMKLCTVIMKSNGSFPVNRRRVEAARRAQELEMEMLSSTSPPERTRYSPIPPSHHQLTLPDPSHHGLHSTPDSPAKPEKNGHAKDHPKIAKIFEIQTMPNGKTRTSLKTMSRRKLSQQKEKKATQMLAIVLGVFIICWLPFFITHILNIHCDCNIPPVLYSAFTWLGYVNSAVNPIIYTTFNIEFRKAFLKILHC
Sequence of Gonadotropin-releasing hormone receptor (Homo sapiens) (P30968 whole entry, looked up): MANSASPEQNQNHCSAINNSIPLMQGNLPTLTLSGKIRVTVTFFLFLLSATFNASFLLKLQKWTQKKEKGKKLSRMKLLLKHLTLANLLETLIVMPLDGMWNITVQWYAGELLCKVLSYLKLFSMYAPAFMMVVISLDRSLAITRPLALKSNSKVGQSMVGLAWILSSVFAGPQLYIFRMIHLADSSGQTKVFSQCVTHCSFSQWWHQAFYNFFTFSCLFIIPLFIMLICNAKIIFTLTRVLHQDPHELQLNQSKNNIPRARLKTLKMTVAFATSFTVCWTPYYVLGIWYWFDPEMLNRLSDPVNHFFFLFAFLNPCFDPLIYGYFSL
Sequence of KiSS-1 receptor (Homo sapiens) (Q969F8 whole entry, looked up): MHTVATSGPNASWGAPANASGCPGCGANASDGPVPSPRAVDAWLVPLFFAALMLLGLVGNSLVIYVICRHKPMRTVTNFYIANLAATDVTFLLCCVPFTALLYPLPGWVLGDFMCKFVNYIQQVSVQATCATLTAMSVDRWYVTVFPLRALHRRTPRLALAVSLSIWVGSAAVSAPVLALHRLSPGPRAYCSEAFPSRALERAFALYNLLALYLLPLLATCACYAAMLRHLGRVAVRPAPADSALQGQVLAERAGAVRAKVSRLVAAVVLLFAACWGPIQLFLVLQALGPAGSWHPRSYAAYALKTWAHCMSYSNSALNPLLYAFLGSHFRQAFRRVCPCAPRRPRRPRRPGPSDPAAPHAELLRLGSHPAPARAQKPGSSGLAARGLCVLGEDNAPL
Sequence of Muscarinic acetylcholine receptor M1 (Homo sapiens) (P11229 whole entry, looked up): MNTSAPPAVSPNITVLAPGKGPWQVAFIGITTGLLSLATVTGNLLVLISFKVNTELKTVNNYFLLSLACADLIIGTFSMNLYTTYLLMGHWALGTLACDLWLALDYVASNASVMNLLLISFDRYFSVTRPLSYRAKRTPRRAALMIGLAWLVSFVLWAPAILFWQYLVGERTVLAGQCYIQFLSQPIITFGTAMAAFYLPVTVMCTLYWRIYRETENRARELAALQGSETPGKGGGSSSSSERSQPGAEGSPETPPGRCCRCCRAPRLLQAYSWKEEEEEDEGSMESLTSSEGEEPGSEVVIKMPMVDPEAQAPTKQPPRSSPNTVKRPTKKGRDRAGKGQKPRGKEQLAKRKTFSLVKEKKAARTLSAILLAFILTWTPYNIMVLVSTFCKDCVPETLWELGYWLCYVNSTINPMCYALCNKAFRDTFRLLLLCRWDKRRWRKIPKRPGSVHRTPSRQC

Cc1occc(=O)c1O
not listed: [15] | [16] | [17] | [18] | [19]
inactive: all other assays above

Nc1ncn([C@@H]2O[C@H](CO)[C@@H](O)[C@H]2O)c(=O)n1
active: [10] 40.3 µM
not listed: [5] | [6] | [7] | [8] | [12] | [19]
inactive: all other assays above

C=C(C)C(=O)OCCCCCC
not listed: [1] | [4] | [6] | [10] | [12]
inactive: all other assays above

CC1(C)S[C@@H]2[C@H](NC(=O)[C@H](N)c3ccccc3)C(=O)N2[C@H]1C(=O)O
not listed: [5] | [6] | [7] | [8]
inactive: all other assays above

O=C(OCc1ccccc1)c1ccc(O)cc1
active: [5] 33.4 µM
not listed: [2]
inactive: all other assays above

Cc1ncc([N+](=O)[O-])n1CCO
not listed: [3] | [5] | [6] | [7] | [8] | [9]
inactive: all other assays above

CC(=O)Oc1ccc(C(c2ccc(OC(C)=O)cc2)c2ccccn2)cc1
not listed: [1] | [5] | [6] | [7] | [8] | [9] | [10] | [19]
inactive: all other assays above

C[Si](O[Si](C)(C)C)O[Si](C)(C)C
not listed: [1] | [3] | [7] | [10]
inactive: all other assays above

CC(=O)Oc1ccc(C)cc1
not listed: [9] | [12]
inactive: all other assays above

CCOC(=O)C(C#N)=C(c1ccccc1)c1ccccc1
not listed: [7] | [10]
inactive: all other assays above

CC(O)COc1ccccc1 (stereo unspecified)
inactive: all assays above

Clc1ccccn1
inactive: all assays above

O=NO
not listed: [12] | [16] | [17] | [18] | [19]
inactive: all other assays above

CCCC(CCC)C(=O)O
inactive: [15] | [1] | [16] | [9] | [10] | [12] | [13]
